Records with an inconclusive call do not appear. Entries that show only a call come without a potency. Calls of active or inactive are those of the source. Calls follow the shape of the dose curve; as a rule, active = well fitted cell-killing curve with a large enough effect; inconclusive = small, poorly fitted or top-dose-only effect, or effect the other way; inactive = flat fitted curve, though single readings scatter.

In the test the test system is Tov-21-G. Put plainly: Primary qHTS to identify gynecologic anti-cancer compounds using libraries of approved drugs and bioactive compounds (AID 1345084). Also: nearly all actives have a fitted effect of over 55% in size. As to conditions: Gynecologic cancer cell panel viability, ATPlite luminescence, 48 h; series mostly up to 57.5 µM. Put shortly:
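Measured: luminescence after ATPlite addition (15 min, RT). Exposure: 48 h, 37 C, 5% CO2.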
For the molecule `CCCC1=CC2=C(CO1)C(=O)C(C)(O)C(OC(=O)c1c(C)cc(OC)cc1O)C2` (stereo not given), the Potency result was “inactive”.
Same read-out and setting: then `CCOc1ccc(-c2nn3ncccc3c2-c2ccc(S(C)(=O)=O)cc2)cc1`, with “inactive”.
Still for that read-out and setting: then `CC1(C)[C@H]2C[C@H](C/C=C\CCCC(=O)O)[C@@H](NC(=O)c3csc4ccc(O)cc34)[C@@H]1C2`, with “inactive”; and `O=C(Cc1ccc(Cl)cc1)Nc1cnccc1C(=O)O`, with “inactive”.
Same read-out and setting: then `C[C@@H]1O[C@@H](O[C@H]2[C@H](Oc3cc(O)c(C(=O)CCc4ccc(O)cc4)c(O)c3)O[C@H](CO)[C@@H](O)[C@@H]2O)[C@H](O)[C@H](O)[C@H]1O`, with “inactive”.
For `O=C1C(Cl)=C(N2CCOCC2)C(=O)N1c1ccc(Cl)c(Cl)c1`, the Potency entry is “inactive”.
With `C[C@@H]1O[C@@H](OC2C(O[C@H]3[C@H](O[C@H]4CC[C@@]5(C)C(CC[C@]6(C)C5CC=C5C7CC(C)(C)CC(O)[C@]7(C)CC[C@]56C)C4(C)C)O[C@H](C(=O)O)[C@@H](O)[C@@H]3O)OC(CO)C(O)C2O)[C@H](O)[C@H](O)[C@H]1O` (stereo not given in full), the activity change, negative = cytotoxicity was 5% [at 11.6 µM] (inactive).
For `CCC(C)/C=C(C)/C=C/C1=CC2=C(Cl)C(=O)C(C)(OC(C)=O)C(=O)C2=CN1C(CC(=O)O)C(=O)O` (stereo not given), the Potency entry was “inactive”.
Consider `C/C=C(\C)C(=O)OC[C@H]1O[C@@H](O[C@H]2[C@@H](O[C@H]3O[C@H](COC(=O)/C(C)=C/C)[C@@H](O)[C@H](O)[C@H]3O[C@@H]3O[C@H](CO)[C@@H](O)[C@H](OC(=O)/C(C)=C/C)[C@H]3O)O[C@H](COC(=O)/C(C)=C/C)[C@@H](O)[C@@H]2O)[C@H](O)[C@@H](O)[C@@H]1O`, for which the activity change, negative = cytotoxicity was 2.42% [at 11.6 µM] (inactive).
On to `COc1cc(C)c(C(=O)O[C@@H]2[C@H](O)[C@@H](CO)O[C@H]2n2ccc(=O)[nH]c2=O)c(OC)c1`, for which the Potency entry was “inactive”.
Regarding `C=C[C@H]1[C@H](O[C@@H]2O[C@H](CO)[C@@H](O)[C@H](O)[C@H]2O)OC=C(C(=O)OC)[C@H]1CCO`, the Potency result was “inactive”.
Turning to `COc1cc(CCCO)ccc1O[C@@H]1O[C@H](CO)[C@@H](O)[C@H](O)[C@H]1O`, the Potency result was “inactive”.
Consider `CC[C@H](C)[C@H](NC(=O)[C@H](Cc1ccc(O)cc1)NC(=O)[C@@H](N)C(C)C)C(=O)N[C@@H](Cc1cnc[nH]1)C(=O)N1CCC[C@H]1C(=O)N[C@@H](Cc1ccccc1)C(=O)O`, for which the activity change, negative = cytotoxicity is 1.06% [at 6.55 µM] (inactive).
In the case of `CC(C)(O)C(O)C(=O)OCc1ccc(O[C@@H]2O[C@H](CO)[C@@H](O)[C@H](O)[C@H]2O)cc1` (stereo not given in full), the Potency result was “inactive”.
As for `C=Cc1ccc(O[C@@H]2O[C@H](CO[C@@H]3O[C@@H](C)[C@H](O)[C@@H](O)[C@H]3O)[C@@H](O)[C@H](O)[C@H]2O)cc1`, the Potency result was “inactive”.
In the case of `COc1ccc(-n2c(SCC#N)nc3sc4c(c3c2=O)CCCC4)cc1`, the Potency entry is “inactive”.
Still for that read-out and setting: with `O=C(CC1CC(c2ccc(F)cc2F)=NO1)N1CCOCC1` (stereo not given) the entry was “inactive”.
For the molecule `CC(C)=C1CC2[C@](C)(CC[C@@H](OC(=O)C3(C)OC3C)[C@@]2(C)O)CC1=O` (stereo not given in full), the Potency entry was “inactive”.
With `COc1cc(/C=C/C(=O)O[C@H]2[C@H](O)[C@@H](CO)O[C@@]2(CO)O[C@H]2O[C@H](CO)[C@@H](O)[C@H](O)[C@H]2O)cc(OC)c1O`, the Potency result was “inactive”.
For `CC(=O)OC(C)(C)/C=C/C(=O)[C@](C)(O)C1[C@H](O)C[C@@]2(C)[C@@H]3CC=C4[C@@H](C[C@H](O[C@@H]5O[C@H](CO)[C@@H](O)[C@H](O)[C@H]5O)C(=O)C4(C)C)[C@]3(C)C(=O)C[C@]12C` (stereo not given in full), the Potency result was “inactive”.
For the molecule `CC(C)C(NC(=O)c1ccc(O)cc1)C(=O)N1CCCC1C(=O)Nc1c(O)cccc1C(=O)O` (stereo not given), the Potency result is “inactive”.
Regarding `O=C(OC[C@H]1O[C@@H](Oc2ccccc2COC(=O)C2(O)C=CCCC2O)[C@H](O)[C@@H](O)[C@@H]1O)c1ccccc1` (stereo not given in full), the Potency result was “inactive”.
Turning to `COc1cc(/C=C/C(=O)O)ccc1O[C@@H]1O[C@H](CO)[C@@H](O)[C@H](O)[C@H]1O[C@@H]1OC[C@](O)(CO)[C@H]1O`, the Potency entry was “inactive”.
For `CC1C(O)C(O)C2C(C(=O)OCCc3ccc(O)cc3)=COC(O[C@@H]3O[C@H](CO)[C@@H](O)[C@H](O)[C@H]3O)C12` (stereo not given in full), the Potency entry was “inactive”.
Regarding `CC1OC(OC2C(OC(=O)[C@]34CCC(C)(C)C[C@H]3C3=CCC5[C@@]6(C)CC[C@H](OC7OC(C(=O)O)C(O)C(O)C7O)C(C)(C)C6CC[C@@]5(C)[C@]3(C)CC4O)OC(CO)C2O)C(O)C(O)C1OC1OCC(O)C(O)C1O` (stereo not given in full), the activity change, negative = cytotoxicity was 5.56% [at 11.6 µM] (inactive).

These data come from PubChem BioAssay (NCATS).
